Data published in PubChem BioAssay AID485297 (National Center for Advancing Translational Sciences (NCATS), 2010).
Screen size: about 320,000 compounds; about 9,100 (2.8%) were called active. Another 3% or so got no clear call; they are omitted. What follows is part of a selection rich in actives, with near analogues and random picks from the rest. Values without a mark were called inactive. Calls come from the whole dose curve; as a rule, active = well fitted activation curve with a large enough effect; inconclusive = small, poorly fitted or top-dose-only effect; inactive = no such curve, though single readings can be large or run the other way.

Assay: qHTS Assay for Rab9 Promoter Activators; note: nearly all actives have a fitted effect of over 60% in size; for activation, negative = inhibition: % of control where 0% means no effect
Details: Huh7 Rab9 promoter-luciferase reporter, luminescence, 24 h; series mostly up to 9.22 µM; activation, negative = inhibition: at the top concentration
In short: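 Cell-based reporter: Huh7 stable for Rab9 promoter-driven luciferase, plated in reduced-serum medium with 10% FBS at 1500 cells/well, compound-treated 24 h at 37 °C, luminescence read after 10 min reagent.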
Potency is the fitted concentration of half-maximal effect.

Row | SMILES | activation, negative = inhibition [%] | Potency
1 | C[C@@H](NC(=O)c1nc[nH]c1C(=O)N1CCN(C(=O)OC(C)(C)C)CC1)c1ccccc1 | -3.53 | 
2 | CN(CCOc1ccccc1)C(=O)c1cc(COc2c(F)cccc2F)on1 | 3.49 | 
3 | COc1ccccc1-c1oc2ccccc2c1C#CCCCCO | -1.32 | 
4 | c1ccc(-n2cccc2)c(N2CCCCC2)c1 | -2 | 
5 | COc1ccccc1C1=CC(=O)C[C@H](c2ccc(F)cc2)C1 | -6.18 | 
6 | CN(CC(=O)Nc1ccc(Cl)cc1)C(=O)c1ccc(COc2ccccc2)cc1 | -6.62 | 
7 | C/C(=N\NC(=S)Nc1ccc(C)cc1)c1cc2ccccc2o1 | -2.42 | 
8 | O=C(c1cc(COc2cccc(C(F)(F)F)c2)on1)N1CCSCC1 | 1.38 | 
9 | COC(=O)Cc1ccc(OCC(=O)NC2CCCC2)cc1 | -2.32 | 
10 | O=C(NCCC1=CCCCC1)c1ccc(-n2cncn2)cc1 |  | 3160 nM (active)
11 | C=CCN1C(=O)c2ccc(C(=O)N3CCC(C(=O)OCC)CC3)cc2C1=O | -0.533 | 
12 | C[C@H](OC(=O)n1ccnc1)[C@@H]1O[C@@]2(C)CCC[C@@H]1O2 | 0.69 | 
13 | O=C(/C=C/c1cnc2ccccc2n1)NC1CCCCCC1 |  | 3160 nM (active)
14 | Cc1ncc(CC(=O)n2cc(C(=O)c3cc(Cl)ccc3O)cn2)s1 | 3 | 
15 | COc1ccc(NC(=O)C2COc3ccccc3O2)cc1 (stereo not drawn) |  | 3160 nM (active)
16 | CN(CC(=O)NCc1ccc(Cl)cc1)S(=O)(=O)c1cccs1 | 0.449 | 
17 | Nc1nonc1-c1noc(-c2ccc(Br)o2)n1 | 4.09 | 
18 | CCCNC(=O)c1c(Cl)cnn1-c1ccc(C)cc1 |  | 2510 nM (active)
19 | COc1ccccc1-c1cc(C(=O)NCCCn2ccnc2)no1 | 2.26 | 
20 | CCN1CCC(=NNC(=O)c2ccc(C)c([N+](=O)[O-])c2)CC1 | 17.7 | 
21 | CCN(C(=O)CSc1ncnc2c1cnn2-c1ccccc1)C1CCS(=O)(=O)C1 (stereo not drawn) | -1.86 | 
22 | O=C(CN1CCN(S(=O)(=O)/C=C/c2ccccc2)CC1)Nc1ccc(N2CCOCC2)cc1 | 0.34 | 
23 | COC(=O)c1cccc(NC(=O)c2cccc(N3C(=O)CCC3=O)c2)c1 | -2.95 | 
24 | CCc1ccc(OCC(=O)OCC(=O)c2c(N)n(C)c(=O)n(C)c2=O)cc1 | -0.827 | 
25 | O=c1c(-c2ccccc2)coc2c(CN3CCOCC3)c(O)ccc12 | 0.818 | 
26 | Clc1ccc(Nc2nc(-c3cccs3)cs2)nc1 |  | 3160 nM (active)
27 | Cc1cccc(C(=O)OCC(=O)Nc2ccc(F)cc2)c1 | 0.584 | 
28 | CCCCC[C@H]1CN(C2CCCCC2)C(=O)[C@@H]1CC(=O)NCc1ccc(OC)cc1 | -4.04 | 
